For some assays here: Measured potencies and affinities stand elsewhere.

From ChEMBL document CHEMBL3988442, “University of Dundee, Small-Polar-MMV Screening Library” (2021) come the findings set out here.

Holding throughout (parameters): scale not given: direction of the effect not stated beside the values
Assay [1] addresses Protein translocase subunit SecA (Escherichia coli (strain K12)) (UniProt P10408). As to the kind of experiment: Assay to Identify E. coli SecA ATPase Inhibitors. As to conditions: 30 µM. Format: functional.
Assay [2] concerns the target T1, Ubiquitin-activating enzyme e1, putative (Leishmania donovani (strain BPK282A1)) (UniProt E9BSI1).
T1 sequence (whole entry): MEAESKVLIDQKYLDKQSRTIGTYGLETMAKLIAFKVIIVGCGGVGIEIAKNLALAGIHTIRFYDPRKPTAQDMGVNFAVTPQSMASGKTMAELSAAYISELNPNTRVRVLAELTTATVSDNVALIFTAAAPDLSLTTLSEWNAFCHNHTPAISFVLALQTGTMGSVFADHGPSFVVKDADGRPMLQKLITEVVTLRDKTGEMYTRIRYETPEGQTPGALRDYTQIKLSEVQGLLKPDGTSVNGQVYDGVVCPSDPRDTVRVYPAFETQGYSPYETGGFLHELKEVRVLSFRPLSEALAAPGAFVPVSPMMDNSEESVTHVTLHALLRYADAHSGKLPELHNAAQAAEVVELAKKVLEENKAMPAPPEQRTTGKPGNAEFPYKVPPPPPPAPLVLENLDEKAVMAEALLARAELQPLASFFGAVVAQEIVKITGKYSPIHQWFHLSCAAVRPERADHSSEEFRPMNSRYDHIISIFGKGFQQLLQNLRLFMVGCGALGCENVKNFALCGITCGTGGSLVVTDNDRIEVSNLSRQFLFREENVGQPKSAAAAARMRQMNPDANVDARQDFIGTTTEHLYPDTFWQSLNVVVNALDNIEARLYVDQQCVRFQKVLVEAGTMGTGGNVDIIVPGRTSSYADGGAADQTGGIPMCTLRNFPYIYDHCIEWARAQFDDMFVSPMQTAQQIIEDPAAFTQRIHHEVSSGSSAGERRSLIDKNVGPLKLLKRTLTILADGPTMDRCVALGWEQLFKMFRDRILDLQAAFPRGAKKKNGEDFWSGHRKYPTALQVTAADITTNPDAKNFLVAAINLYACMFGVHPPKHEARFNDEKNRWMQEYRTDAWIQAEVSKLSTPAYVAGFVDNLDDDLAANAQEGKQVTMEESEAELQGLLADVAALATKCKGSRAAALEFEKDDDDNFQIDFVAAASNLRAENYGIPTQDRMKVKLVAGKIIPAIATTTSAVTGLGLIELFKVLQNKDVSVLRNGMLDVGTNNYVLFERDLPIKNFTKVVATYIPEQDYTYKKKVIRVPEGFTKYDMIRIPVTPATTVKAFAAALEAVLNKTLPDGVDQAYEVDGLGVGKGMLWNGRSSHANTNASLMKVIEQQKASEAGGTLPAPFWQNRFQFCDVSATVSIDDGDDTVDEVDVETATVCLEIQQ
The experiment in a line: Leishmania donovani Ubiquitin Activating Enzyme (LdE1). To be noted: 30 µM. Format: functional.

Assay [3] addresses AMP-activated protein kinase, AMPK (Homo sapiens) (UniProt P54646+O43741+P54619+Q9UGJ0+Q9Y478+Q13131+Q9UGI9). As to the kind of experiment: AMP-dependent Kinase enzyme assay. An in vitro enzyme assay that detects ADP turnover that is directly proportional to AMPK activity. This uses naive AMPK that is activated during the assay with MK-8722. Format: functional. To be noted: 30 µM.

Assay [4] addresses Sialic acid-binding Ig-like lectin 9 (Homo sapiens) (UniProt Q9Y336). The experiment in a line: Hs-Siglec9 ALPHAscreen SOP 20170721. As to conditions: 10 µM. Background: In Alpha technology, singlet oxygen from a donor bead excites a nearby acceptor bead.
For assay [5], the system named is Trypanosoma cruzi. The experiment in a line: Trypanosoma cruzi phosphomannomutase and mannose-1-phosphate guanylyltransferase assay. Format: functional. To be noted: 10 µM.
In assay [6] the target is T2, Arginase-2, mitochondrial (Homo sapiens) (UniProt P78540).
T2 sequence (whole entry): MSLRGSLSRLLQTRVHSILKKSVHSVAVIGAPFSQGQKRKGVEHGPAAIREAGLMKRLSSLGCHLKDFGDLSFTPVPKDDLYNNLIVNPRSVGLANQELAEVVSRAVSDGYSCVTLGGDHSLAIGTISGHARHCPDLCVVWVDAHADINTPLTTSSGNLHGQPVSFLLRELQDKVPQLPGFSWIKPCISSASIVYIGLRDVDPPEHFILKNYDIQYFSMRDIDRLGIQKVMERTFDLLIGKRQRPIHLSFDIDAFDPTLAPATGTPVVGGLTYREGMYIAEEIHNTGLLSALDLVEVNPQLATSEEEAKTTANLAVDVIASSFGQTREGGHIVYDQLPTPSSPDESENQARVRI
The experiment in a line: in vitro enzyme assay to detect the production of urea directly proportional to the activity of Arginase II. Note: in the data most compounds retested in dose-response had high values. Format: functional. As to conditions: 33.3 µM.

Assay [7] has as its target T3, Proteasome subunit beta (Trypanosoma cruzi) (UniProt O96673).
T3 sequence (whole entry): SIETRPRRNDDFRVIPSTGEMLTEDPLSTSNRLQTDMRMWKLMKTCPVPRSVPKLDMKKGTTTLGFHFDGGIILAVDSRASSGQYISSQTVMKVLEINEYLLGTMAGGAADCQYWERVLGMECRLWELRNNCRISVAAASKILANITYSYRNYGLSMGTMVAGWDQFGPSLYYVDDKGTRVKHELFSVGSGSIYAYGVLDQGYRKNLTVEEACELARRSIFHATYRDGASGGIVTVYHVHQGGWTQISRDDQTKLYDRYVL
As to the kind of experiment: Trypanosoma cruzi proteasome chymotrypsin-like activity (TcProtChymo) assay. Note: in the data most compounds retested in dose-response had high values. As to conditions: 9.37 µM. Type of assay: functional.

Assay [8] is filed under the species Homo sapiens. The experiment in a line: To identify inhibition of the IFN signalling (Jak-Stat) pathway via expression of an eGFP reporter gene under the control of an IFN-stimulated response element (ISRE) containing MxA promoter. Type of assay: functional. As to conditions: 30 µM.
The target of assay [9] is T4, Tyrosyl-tRNA synthetase, putative (Trypanosoma cruzi (strain CL Brener)) (UniProt Q4DSP6).
T4 sequence (whole entry): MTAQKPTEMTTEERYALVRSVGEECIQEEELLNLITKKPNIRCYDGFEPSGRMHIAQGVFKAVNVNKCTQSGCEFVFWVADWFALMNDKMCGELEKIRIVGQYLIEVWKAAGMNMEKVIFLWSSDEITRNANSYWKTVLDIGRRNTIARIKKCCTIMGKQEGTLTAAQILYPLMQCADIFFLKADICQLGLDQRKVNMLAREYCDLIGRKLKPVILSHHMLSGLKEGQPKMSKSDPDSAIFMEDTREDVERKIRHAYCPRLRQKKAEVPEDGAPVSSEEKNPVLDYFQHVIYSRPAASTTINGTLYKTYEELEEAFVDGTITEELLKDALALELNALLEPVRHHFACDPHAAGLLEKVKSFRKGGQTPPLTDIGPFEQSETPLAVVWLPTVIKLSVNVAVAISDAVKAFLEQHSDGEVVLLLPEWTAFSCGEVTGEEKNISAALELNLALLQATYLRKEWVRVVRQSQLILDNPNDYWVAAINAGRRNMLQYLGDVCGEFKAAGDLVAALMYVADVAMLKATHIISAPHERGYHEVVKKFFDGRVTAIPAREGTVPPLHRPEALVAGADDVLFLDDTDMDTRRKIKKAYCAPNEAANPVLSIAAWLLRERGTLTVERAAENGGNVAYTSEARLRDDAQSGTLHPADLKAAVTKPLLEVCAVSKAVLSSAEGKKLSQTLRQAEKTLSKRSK
As to the kind of experiment: Trypanosoma cruzi tyrosyl tRNA synthetase (TcYRS) _High Tyrosine SOP. Note: in the data most compounds retested in dose-response had high values. Type of assay: functional. To be noted: 30 µM.

The target of assay [10] is T4, Tyrosyl-tRNA synthetase, putative (Trypanosoma cruzi (strain CL Brener)). The experiment in a line: Trypanosoma cruzi tyrosyl tRNA synthetase (TcYRS) SOP. Type of assay: functional. To be noted: 30 µM.
In assay [11] the target is Chromo domain-containing protein 1 (Saccharomyces cerevisiae (strain ATCC 204508 / S288c) (Baker's yeast)) (UniProt P32657). As to the kind of experiment: ScCHD-1 Enzyme Inhibition Assay. Note: in the data most compounds retested in dose-response had high values. Type of assay: functional. To be noted: 30 µM.
Sequence of Chromo domain-containing protein 1 (Saccharomyces cerevisiae (strain ATCC 204508 / S288c) (Baker's yeast)) (P32657 whole entry, the tested form may be a part): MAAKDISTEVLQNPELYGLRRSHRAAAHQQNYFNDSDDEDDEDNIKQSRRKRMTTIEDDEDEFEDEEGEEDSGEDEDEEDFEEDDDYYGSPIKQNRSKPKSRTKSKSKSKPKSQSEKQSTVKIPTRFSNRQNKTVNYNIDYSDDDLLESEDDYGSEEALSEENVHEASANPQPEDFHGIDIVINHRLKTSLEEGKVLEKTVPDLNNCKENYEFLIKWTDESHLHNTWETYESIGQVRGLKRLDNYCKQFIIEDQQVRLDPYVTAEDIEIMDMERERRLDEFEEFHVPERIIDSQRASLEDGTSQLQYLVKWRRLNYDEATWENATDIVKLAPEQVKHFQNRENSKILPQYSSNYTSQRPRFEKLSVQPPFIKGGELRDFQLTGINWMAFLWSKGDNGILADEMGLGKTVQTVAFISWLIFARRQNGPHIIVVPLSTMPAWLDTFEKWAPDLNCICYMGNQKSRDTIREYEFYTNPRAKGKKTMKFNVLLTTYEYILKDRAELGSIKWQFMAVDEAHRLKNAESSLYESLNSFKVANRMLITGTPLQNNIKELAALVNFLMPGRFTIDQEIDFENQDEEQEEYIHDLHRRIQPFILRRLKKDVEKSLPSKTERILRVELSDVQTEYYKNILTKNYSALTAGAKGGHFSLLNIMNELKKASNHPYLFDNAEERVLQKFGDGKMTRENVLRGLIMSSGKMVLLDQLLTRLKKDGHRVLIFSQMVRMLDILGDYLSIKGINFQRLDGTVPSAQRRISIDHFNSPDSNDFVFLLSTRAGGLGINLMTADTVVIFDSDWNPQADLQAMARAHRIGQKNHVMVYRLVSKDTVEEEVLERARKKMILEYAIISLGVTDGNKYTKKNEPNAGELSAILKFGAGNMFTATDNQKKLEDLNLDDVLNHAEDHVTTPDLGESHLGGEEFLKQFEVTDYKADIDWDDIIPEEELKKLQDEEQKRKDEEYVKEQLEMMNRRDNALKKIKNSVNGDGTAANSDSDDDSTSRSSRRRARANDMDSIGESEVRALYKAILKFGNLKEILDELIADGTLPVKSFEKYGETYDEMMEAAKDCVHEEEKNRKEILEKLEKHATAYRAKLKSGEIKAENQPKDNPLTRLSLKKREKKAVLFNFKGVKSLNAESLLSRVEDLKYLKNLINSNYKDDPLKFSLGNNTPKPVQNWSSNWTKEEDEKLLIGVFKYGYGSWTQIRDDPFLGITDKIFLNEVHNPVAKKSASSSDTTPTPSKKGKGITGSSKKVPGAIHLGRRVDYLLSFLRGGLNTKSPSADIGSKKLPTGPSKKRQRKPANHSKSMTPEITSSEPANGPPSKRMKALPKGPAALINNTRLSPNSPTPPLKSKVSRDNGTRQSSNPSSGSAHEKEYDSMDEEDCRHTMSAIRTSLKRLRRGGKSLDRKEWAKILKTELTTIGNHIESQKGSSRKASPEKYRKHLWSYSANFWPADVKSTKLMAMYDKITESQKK

Sequence of Sialic acid-binding Ig-like lectin 9 (Homo sapiens) (Q9Y336 whole entry): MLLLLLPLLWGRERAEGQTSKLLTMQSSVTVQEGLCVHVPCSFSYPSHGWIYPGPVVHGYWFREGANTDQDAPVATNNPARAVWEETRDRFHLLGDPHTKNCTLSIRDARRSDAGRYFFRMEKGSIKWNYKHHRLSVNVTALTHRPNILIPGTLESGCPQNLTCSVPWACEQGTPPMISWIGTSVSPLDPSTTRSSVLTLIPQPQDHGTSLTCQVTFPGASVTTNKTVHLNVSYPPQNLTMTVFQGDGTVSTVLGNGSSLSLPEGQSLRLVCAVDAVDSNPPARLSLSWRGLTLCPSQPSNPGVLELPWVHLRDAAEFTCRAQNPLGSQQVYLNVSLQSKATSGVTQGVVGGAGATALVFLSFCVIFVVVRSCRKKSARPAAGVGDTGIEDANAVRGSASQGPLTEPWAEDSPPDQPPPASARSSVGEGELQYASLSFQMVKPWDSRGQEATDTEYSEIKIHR
Sequence of Protein translocase subunit SecA (Escherichia coli (strain K12)) (P10408 whole entry): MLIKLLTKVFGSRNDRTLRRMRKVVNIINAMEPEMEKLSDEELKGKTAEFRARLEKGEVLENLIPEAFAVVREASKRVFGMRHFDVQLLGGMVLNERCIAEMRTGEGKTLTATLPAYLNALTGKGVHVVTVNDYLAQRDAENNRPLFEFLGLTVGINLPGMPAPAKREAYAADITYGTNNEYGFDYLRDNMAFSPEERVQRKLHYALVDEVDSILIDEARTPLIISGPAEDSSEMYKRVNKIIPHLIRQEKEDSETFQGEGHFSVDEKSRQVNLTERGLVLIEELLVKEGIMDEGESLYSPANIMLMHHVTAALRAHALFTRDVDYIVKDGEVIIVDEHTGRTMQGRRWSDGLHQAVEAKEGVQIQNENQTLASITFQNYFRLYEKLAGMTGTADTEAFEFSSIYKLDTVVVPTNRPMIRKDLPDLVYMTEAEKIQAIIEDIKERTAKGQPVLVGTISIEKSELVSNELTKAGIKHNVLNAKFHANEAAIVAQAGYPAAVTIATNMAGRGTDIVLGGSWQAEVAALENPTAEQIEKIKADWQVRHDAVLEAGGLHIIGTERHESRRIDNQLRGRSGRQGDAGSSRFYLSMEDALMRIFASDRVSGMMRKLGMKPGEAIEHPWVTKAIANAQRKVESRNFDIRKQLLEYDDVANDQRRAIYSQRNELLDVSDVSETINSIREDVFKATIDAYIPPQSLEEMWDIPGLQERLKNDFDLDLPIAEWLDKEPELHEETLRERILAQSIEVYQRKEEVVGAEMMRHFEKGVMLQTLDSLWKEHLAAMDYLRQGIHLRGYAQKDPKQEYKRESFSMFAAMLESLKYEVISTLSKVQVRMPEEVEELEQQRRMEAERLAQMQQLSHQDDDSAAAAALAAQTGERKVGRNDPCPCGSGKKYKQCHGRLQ

Consider `CN(C)C(=O)CS(=O)(=O)Cc1cc(Cl)c2c(c1)OCCCO2`, for which the Percent Effect in assay [1] was -5%; in assay [2], 18.4%; in assay [3], 2.36%; in assay [4], -11.3%; in assay [5] it was -4.2%; in assay [6] it was 3.24%. Moreover, the Percent Effect in assay [7] was 6.68%; in assay [8] it was 3.48%; in assay [9], 1.48%; in [10], -8.64%; in [11], -7.42%.
Take `Cc1nn(C)c(C)c1CNCc1ccc(N2CCOCC2)nc1`: the Percent Effect is -1.63% in assay [1]; 11.4% in [2]; 6.09% in assay [3]; -0.523% in assay [4]; 1.95% in [5]; -1.5% in assay [6]. In addition, the Percent Effect was 10.6% in assay [7]; 13.4% in assay [8]; 8.33% in [9]; 25.3% in assay [10]; -25.1% in assay [11].
Consider `CC(=O)Nc1cc(C(=O)N2CCOCC2c2ccc(C)o2)ccc1F` (stereo not given), for which the Percent Effect in assay [1] is -3.55%; in assay [2] it was 2.67%; in assay [3], -3.55%; in assay [4] it was -1.06%; in assay [5] it was -2.43%; in assay [6] it was -1.04%. Further, the Percent Effect in [7] was 4.18%; in [8], -20.8%; in assay [9], 0.546%; in assay [10] it was 3.7%; in assay [11], 1.78%.
Consider `Cc1ccc([C@@H]2CN(S(=O)(=O)N(C)C)C[C@H]2N(C)C)cc1`, for which the Percent Effect in assay [1] is -5.32%; in assay [2], 13.5%; in assay [3], -7.05%; in [4], 37%; in [5] it was 3.42%; in [6] it was 45.9%. In addition, the Percent Effect in assay [7] was 8.84%; in assay [8] it was -3.64%; in assay [9], 4.3%; in [10] it was 11.1%; in assay [11] it was -14.3%.
As for `COc1ccc(CNC(=O)c2nn(C)c3c2CS(=O)(=O)CC3)cc1OC`, the Percent Effect in assay [1] was -1.94%; in [2], 6.67%; in assay [3] it was 4.43%; in assay [4], 3.41%; in assay [5], -2.16%; in assay [6], -11.8%. Moreover, the Percent Effect is 14.8% in [7]; 5.39% in assay [8]; 3.17% in [9]; 17.9% in assay [10]; -9.43% in [11].
Turning to `COC(=O)C1CCN(C(=O)CN2CCN(c3cccc(C)c3)CC2)CC1`, the Percent Effect in [1] was -1.93%; in assay [2], 2.74%; in assay [3] it was 1.05%; in assay [4], 3.16%; in assay [5], -7.54%; in [6] it was -1.6%. Also, the Percent Effect is 8.65% in assay [7]; 0.408% in assay [8]; 5.21% in [9]; 16.1% in assay [10]; -1.41% in assay [11].
As to `Cc1noc(C)c1CN1CCN(CC2CC2)c2ncccc2C1`, the Percent Effect in [1] is -0.988%; in assay [2] it was 5.33%; in assay [3] it was -0.194%; in assay [4] it was -3.6%; in [5], -5.71%; in assay [6] it was 3.5%. Also, the Percent Effect in assay [7] is 4.49%; in [8], 23%; in assay [9] it was 4.25%; in [10], 8.97%; in assay [11], -3.22%.
On to `COC(=O)[C@H](C)NC(=O)c1cc(-c2cccc(Cl)c2)no1`, for which the Percent Effect in [1] was -6.04%; in assay [2], 5.26%; in assay [3], -4.37%; in assay [4], -0.548%; in assay [5] it was 2.43%; in [6], -4.73%. Further, the Percent Effect was 21.2% in [7]; 6.45% in assay [8]; 5.32% in assay [9]; 10.4% in assay [10]; -8.08% in [11].
Regarding `Cc1ccsc1CN(C)C(=O)Cn1nc(-c2ccc(F)cc2)oc1=O`, the Percent Effect in assay [1] was -0.652%; in assay [2] it was 13.2%; in assay [3] it was 1.09%; in assay [4], -2.29%; in assay [5], 3.8%; in [6] it was -3.55%. In addition, the Percent Effect in assay [7] is 22.5%; in assay [8] it was 10.2%; in [9], -8.51%; in assay [10], 0%; in assay [11] it was -6.06%.
Consider `Cc1cnn(C2CCCN(C(=O)CCCOc3cccc(F)c3)C2)c1` (stereo not given), for which the Percent Effect in assay [1] was -4.89%; in [2], -1.27%; in assay [3] it was 42.4%; in assay [4] it was 2.93%; in [5], 0.513%; in assay [6], 4.52%. The Percent Effect in assay [7] was 0%; in [8] it was 3.38%; in assay [9], -3.12%; in assay [10] it was -5.06%; in [11], -28.9%.
